Experimental data from the OligoGym collection.

molecular target: SQRDL; assay: pooled miR-30 sensor sort-seq; sequence = guide strand; details: shRNA

Going from TAACTGAATAATTCGACCCTAT to ATAATTACAGAAATTGTCCTAT, the sensor-assay potency score (higher = more potent) rises from -0.071 to 0.475.

Going from TTCTTTATCCACATCCACCCAA to TTAACTGAATAATTCGACCCTA, the sensor-assay potency score (higher = more potent) rises from -0.645 to 0.0839.

Going from TTTAATCTTCTCATAGTCCAGC to ATAGGTTCCAAGTCCTTCGTGC, the sensor-assay potency score (higher = more potent) rises from 0.0208 to 0.618.

First: TTTCTTGTAGTTAACAGTGAGG
Second: TTTGGCACCAGCACCCACCAGT
The sensor-assay potency score (higher = more potent) of the first is lower: -0.847 for the first, -0.354 for the second.

First: TTGGTCACCATTACCCATCAAG
Second: TTGTCCTATCAAGTATTCCTGA
The sensor-assay potency score (higher = more potent) of the first is lower: -1.14 for the first, -0.574 for the second.

In the case of AATCTTCTCATAGTCCAGCTGG, the sensor-assay potency score (higher = more potent) is reported as -0.573.

molecular target: SRCAP; assay: as above; details: shRNA

Going from TGTTCTTCAACTTCAATCGTTT to TTCACCACCACCACTGTCCGGC, the sensor-assay potency score (higher = more potent) rises from -0.243 to 0.285.

Compared with TTGTTCTTCAACTTCAATCGTT, AACTCTAGTAGATCCATCCAGG is lower in sensor-assay potency score (higher = more potent): 0.0088 for the first, -0.807 for the second.

First: TATAGTATCCTCTTCATCCTCC
Second: TCAACATCCACCTTAACTCGGC
The sensor-assay potency score (higher = more potent) of the first is higher: 0.687 for the first, 0.0488 for the second.

Going from TTCCACTTGCTCTTCTGCCTGT to TTAATGACAATGTCTGAGTTGG, the sensor-assay potency score (higher = more potent) falls from 0.497 to 0.105.

Going from TAGACCTTCATTATACTCTTGG to TTTATCTCCAACACCTGAGGGG, the sensor-assay potency score (higher = more potent) rises from 0.352 to 0.481.

Compared with TTGCTTGAATTGCACCACCTTC, TAGAGGACACAGGACTAGCAAG is lower in sensor-assay potency score (higher = more potent): -1.29 for the first, -1.62 for the second.

molecular target: SRCRB4D; assay: as above; details: shRNA

Going from TACACGTCCCTCGCATCGGTGG to TTCGCAGTGCACGTTGTCCAGC, the sensor-assay potency score (higher = more potent) rises from -1.14 to -0.781.

Compared with TTTTCCATTCGGCAGTGTCGTA, TTGTCCAGCAGGATGTGTCCGG is higher in sensor-assay potency score (higher = more potent): -1.69 for the first, -0.554 for the second.

First: TTAACATCTTCCTTGTTGGGGG
Second: TTGACCAGACGTAGATGCCCGT
The sensor-assay potency score (higher = more potent) of the first is higher: 0.296 for the first, -0.902 for the second.

First: TCTACTGGTTAACATCTTCCTT
Second: TAACATCTTCCTTGTTGGGGGC
The sensor-assay potency score (higher = more potent) of the first is lower: -0.575 for the first, -0.0485 for the second.

Going from TTGGCGTCCACCACGTCCCAGT to TTCATCACACAGGACAGCCACA, the sensor-assay potency score (higher = more potent) falls from -1.07 to -1.36.

Compared with TCGTAGGAGGTGCTCTACTGGT, TGCTCTACTGGTTAACATCTTC is higher in sensor-assay potency score (higher = more potent): -1.24 for the first, -0.561 for the second.

molecular target: SRC; assay: as above; details: shRNA

Going from TGAAACCACAGCATACAACTGC to TGTGTTGTTGACAATCTGGAGC, the sensor-assay potency score (higher = more potent) falls from 0.358 to -0.666.

First: TCTGTGTTGTTGACAATCTGGA
Second: TCTCGCACGAGGAAGGTCCCTC
The sensor-assay potency score (higher = more potent) of the first is higher: 0.0722 for the first, -0.579 for the second.

With TTGAAGGACAGGTCTGTCTCCG the sensor-assay potency score (higher = more potent) was 0.367.
